Rows were chosen to be rich in hits. Some 1.6% of all compounds tested hit in one or more screens of this group.
KCNQ2 pot = KCNQ2 (rat) channel potentiation; O88943; CHO-K1 KCNQ2, FluxOR thallium flux fluorescence; active compounds read high; B-score at 10 µM; 310,000 compounds, 0.54% hits;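 active = fluorescence ratio B-score at least 3 SD of library B-scores, with initial fluorescence B-score within 3 of them, cut at about 5.3 in these data; same plate scores as AID 2156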;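 note: B-score of peak minus minimum over baseline fluorescence ratio after K+ and Tl+ stimulus; positive B-score means potentiation of KCNQ2 with more thallium influx and brighter signal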
KCNQ2 block = blocks the rat KCNQ2 potassium channel; O88943; CHO-K1 KCNQ2, FluxOR thallium flux, 20 min; active compounds read low; B-score at 10 µM; 310,000 compounds, 1.1% hits; AID 2156;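 active = fluorescence ratio B-score at most minus 3 library SDs, with starting brightness B-score within 2 library SDs, cut at about -5.5 in these data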
Kir21 conf inh = confirmation of mouse Kir2.1 potassium channel inhibitors; Kir2.1-expressing cells, FluxOR thallium flux fluorescence; active compounds read low; Tl flux remaining, % of negative control (active compounds read low), % at 10 µM; 2,300 compounds, 41% hits; AID 2032; shares compounds with KCNQ2 pot;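 active = Primary-screen hit whose thallium flux fell at least 3 control SD below untreated wells in both duplicates, with normal baseline fluorescence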;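 note: 0% = blank wells without stimulus and 100% = stimulated no-compound controls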
Target sequence (P35561 whole entry, looked up): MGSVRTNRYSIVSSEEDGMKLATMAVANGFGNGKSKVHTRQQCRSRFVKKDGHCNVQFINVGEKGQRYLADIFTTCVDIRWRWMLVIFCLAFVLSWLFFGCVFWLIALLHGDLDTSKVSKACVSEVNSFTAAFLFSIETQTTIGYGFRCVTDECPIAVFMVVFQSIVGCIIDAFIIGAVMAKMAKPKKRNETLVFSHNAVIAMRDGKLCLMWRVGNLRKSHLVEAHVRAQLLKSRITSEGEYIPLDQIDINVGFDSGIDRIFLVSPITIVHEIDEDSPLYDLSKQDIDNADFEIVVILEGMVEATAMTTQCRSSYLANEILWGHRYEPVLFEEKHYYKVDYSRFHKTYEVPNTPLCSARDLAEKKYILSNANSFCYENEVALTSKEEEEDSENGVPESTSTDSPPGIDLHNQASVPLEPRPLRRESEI
HEK293 ctr = parental HEK293 activity in Kir2.1 inhibitor counter-screen. 2,300 compounds, 19% hits. AID 2105. shares compounds with KCNQ2 pot. FluxOR signal as % of negative control (100 = no effect), % at 10 µM. parental HEK293 cells, FluxOR thallium flux fluorescence; 0% = unstimulated blank wells;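 active = dye signal at least 3 control SD above or below untreated wells in both duplicates, raw fluorescence within 3, either direction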;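 note: percent is based on the flux ratio of peak minus minimum fluorescence over baseline F0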
CHO-K1 ctr = counter-screen for KCNQ2 potentiators: effect in parental CHO-K1 cells | activity increase over 3SD of controls, % at 10 µM | shares compounds with KCNQ2 pot | FluxOR thallium flux fluorescence; zero = vehicle mean+3SD, 100% = vehicle-minus-blank window | AID 2282 | 1,200 compounds, 43% hits;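 active = signal rise of at least 3 SD above the untreated control mean, in both duplicate wells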;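 note: counter screen of KCNQ2 potentiator hits so any rise reflects channel-independent effects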
KCNQ1 sel pot = human KCNQ1 counter-target activity of KCNQ2 potentiators; 1,200 compounds, 28% hits; CHO KCNQ1 stable, FluxOR thallium flux fluorescence; beyond 3SD, as % of vehicle-control signal; activation over 3SD threshold, % at 10 µM; shares compounds with KCNQ2 pot;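 active = fluorescence ratio rise of at least 3 SD of vehicle wells above their mean, in both replicate wells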;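 note: 0% = vehicle mean plus 3 SD and 100% = vehicle minus unstimulated blank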
KCNQ2 pot confirm = rat KCNQ2 channel potentiator confirmation | 1,200 compounds, 68% hits | CHO-KCNQ2 cells, FluxOR thallium flux fluorescence | potentiation, less the hit threshold, % at 10 µM | shares compounds with KCNQ2 pot | AID 2287;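 active = fluorescence ratio rising 3 SD or more over the vehicle control mean in both replicates, plus primary screen hit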;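 note: peak minus minimum thallium fluorescence divided by baseline after K/Tl stimulus; 0% = vehicle mean plus 3 SD and 100% = vehicle minus unstimulated blank difference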
Kir21 spec = mouse Kir2.1 off-target activity of KCNQ2 potentiators. shares compounds with KCNQ2 pot. HEK293 Kir2.1, FluxOR thallium flux fluorescence. 1,200 compounds, 2% hits. activity over 3SD threshold, % at 10 µM. AID 2345;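 active = fluorescence ratio rise of at least 3 SD above the vehicle-control mean, seen in both replicates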;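 note: 0% = vehicle mean plus 3 SD and 100% = vehicle minus no-stimulus blank window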
KCNQ2 W236L MoA = rat KCNQ2 W236L mutant potentiation by KCNQ2 potentiators; current increase over 3SD of negative controls (%), active compounds read high, % at 25 µM; 940 compounds, 10% hits; CHO KCNQ2-W236L, automated patch clamp current; shares compounds with KCNQ2 pot;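 active = current increase at least 3 SD of the untreated controls above them in both duplicate recordings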
The depositor's hits bear a star; i = inactive; . = not tested or not shown.

SMILES	KCNQ2 pot	KCNQ2 block	Kir21 conf inh	HEK293 ctr	others
CC(C)=CCc1cc([C@@H]2COc3c(ccc4c3C=CC(C)(C)O4)C2)c(O)cc1O	6.01*	i	i	i	CHO-K1 ctr=-7.0;KCNQ1 sel pot=-2.5;KCNQ2 pot confirm=-25.0;Kir21 spec=-28.0
Cc1ccc(C)c(-c2cc(C(=O)NCc3cccs3)c3ccccc3n2)c1	15.8*	i	i	72.5%*	CHO-K1 ctr=8.2*;KCNQ1 sel pot=-14.1;KCNQ2 pot confirm=31.7*;Kir21 spec=-37.2;KCNQ2 W236L MoA=i
O=C(CN1CCN(S(=O)(=O)c2ccc(F)cc2)CC1)Nc1ccc(F)cc1F	.	i	.	.
CCOc1ccc(N(CC(=O)Nc2ccc(OC)cc2)C2=NC3CS(=O)(=O)CC3S2)cc1 (stereo not given)	1.8	i	.	.
NS(=O)(=O)c1ccc(CCNCc2ccccc2OCc2ccc(Cl)cc2)cc1	4.32	i	43.5%*	i
CCCNCc1cc(Br)ccc1OCC(=O)NCCc1ccccc1	0.72	i	.	.
CC1CCN(S(=O)(=O)N2CCC(C(=O)NCc3ccc4c(c3)OCO4)CC2)CC1	0.08	i	.	.
CC1CCCC(NC(=O)Cc2ccc(Br)cc2)C1C (stereo not given)	5.55*	i	i	i	CHO-K1 ctr=49.4*;KCNQ1 sel pot=1.4*;KCNQ2 pot confirm=3.0*;Kir21 spec=-12.4;KCNQ2 W236L MoA=i
COc1ccc(C(C)NC(=O)CC23CC4CC(CC(C4)C2)C3)cc1 (stereo not given)	5.66*	i	i	i	CHO-K1 ctr=-10.6;KCNQ1 sel pot=-9.9;KCNQ2 pot confirm=-3.4;Kir21 spec=-51.9;KCNQ2 W236L MoA=i
CCOCCCNC(=O)c1ccc2c(c1)OCO2	.	i	.	.
O=C(Nc1cn(-c2ccccc2)nc1-c1ccc(Cl)cc1)c1ccccc1	.	i	.	.
COc1ccc(CNC(=O)C(C#N)c2nc3ccccc3nc2N2CCCC2)cc1 (stereo not given)	.	i	.	.
Cc1nc(NCCc2cnc[nH]2)c2oc3ccccc3c2n1	0.94	i	.	.
Cc1ccc(NC(=O)NCCSc2ccc(C)cc2)cc1	5.48*	i	i	i	CHO-K1 ctr=-3.9;KCNQ1 sel pot=48.2*;KCNQ2 pot confirm=-4.5;Kir21 spec=-26.2
S=c1[nH]c2ccc(Cl)cc2[nH]1	1.19	i	.	.
Oc1c(Br)cc(Br)cc1/C=N/Nc1ccc(Cl)nn1	10.6*	i	i	i	CHO-K1 ctr=-10.5;KCNQ1 sel pot=-17.8;KCNQ2 pot confirm=12.7*;Kir21 spec=-12.1;KCNQ2 W236L MoA=i
O=[N+]([O-])/C(C(Cl)=C(Cl)Cl)=C1\Nc2ccccc2O1	.	i	.	.
CC1CN(C(=O)CCC(=O)NCc2ccc(F)cc2)c2ccccc2S1 (stereo not given)	.	i	.	.
O=C1c2ccccc2NC(c2ccc(Br)s2)N1O (stereo not given)	7.79*	i	i	287.5%*	CHO-K1 ctr=1.4*;KCNQ1 sel pot=26.9*;KCNQ2 pot confirm=21.7*;Kir21 spec=-37.6;KCNQ2 W236L MoA=i
N/C(=N\OC(=O)Nc1ccccc1)c1cccc(C(F)(F)F)c1	10.5*	i	i	i	CHO-K1 ctr=-13.8;KCNQ1 sel pot=9.0*;KCNQ2 pot confirm=23.1*;Kir21 spec=-27.7;KCNQ2 W236L MoA=i
CC(/C=C1\SC(=S)N(NC(=O)c2ccc(C)cc2)C1=O)=C\c1ccccc1	9.22*	i	i	i	CHO-K1 ctr=-3.8;KCNQ1 sel pot=-10.1;KCNQ2 pot confirm=-20.1;Kir21 spec=-21.0
CCS(=O)(=O)c1ccc(N=Nc2ccc(O)c3ncccc23)c(OC)c1	0.63	i	.	.
CC(C)(C)c1ccc(OCC(=O)NCc2ccco2)c(Br)c1	5.4*	i	i	i	CHO-K1 ctr=-10.7;KCNQ1 sel pot=-13.1;KCNQ2 pot confirm=4.0*;Kir21 spec=-36.0;KCNQ2 W236L MoA=i
CN(C)c1ccc(NC(=O)CN2C(=O)CC(c3ccccc3)=Nc3ccccc32)cc1	1.92	i	.	.
CCCn1c2ccccc2c2cnn(CC(=O)N(CC)CC)c(=O)c21	.	i	.	.
SMILES	KCNQ2 pot	KCNQ2 block	Kir21 conf inh	HEK293 ctr	others
N#Cc1nc(COc2cccc(Cl)c2)oc1N1CCN(c2ccccc2)CC1	.	i	.	.
C=CCNC(=S)N/N=C/c1cccc([N+](=O)[O-])c1	.	i	.	.
O=C(O)c1cnn(-c2nc(-c3ccc(Cl)c(Cl)c3)cs2)c1C(F)(F)F	3.64	i	i	i
Cc1ccc(OCC(O)CN2CCc3ccccc3C2)c(C)c1 (stereo not given)	.	i	28.5%*	i
CC(NC(=O)C1CCN(S(=O)(=O)c2ccc(Br)s2)CC1)c1ccccc1 (stereo not given)	6.85*	i	i	i	CHO-K1 ctr=5.4*;KCNQ1 sel pot=-18.8;KCNQ2 pot confirm=14.1*;Kir21 spec=-25.1;KCNQ2 W236L MoA=i
O=C(Nc1cc(Sc2nc3ccccc3s2)cc([N+](=O)[O-])c1)c1ccccc1	.	i	.	.
CCN(C(=O)C(C)Cl)c1ccccc1 (stereo not given)	0.96	i	.	.
COc1cccc(-c2nc(CS(=O)(=O)CC(=O)Nc3cc(OC)ccc3OC)c(C)o2)c1	.	i	.	.
COc1ccc(CN(C)C(=O)c2cccc(NS(=O)(=O)c3ccccc3)c2)cc1F	0.66	i	.	.
NC(=O)CSCc1cccc(Br)c1	.	i	.	.
COc1ccc(C(C(=O)NCC2CCCO2)N(C(=O)CNC(=O)c2cccs2)c2ccc(C)cc2)cc1OC (stereo not given)	.	i	.	.
CCn1cc(C2CC(=O)NC2=O)c2ccccc21 (stereo not given)	.	i	.	.
O=C(N/N=C/c1cccc(Oc2ccccc2)c1)c1cccc(Br)c1	.	i	.	.
O=C(Nc1cccc(Cl)c1N1CCCC1)c1ccc([N+](=O)[O-])o1	0.07	i	.	.
Cc1cc(-c2ccccc2)nc(SCc2ccc(C(=O)O)cc2)n1	0.39	i	.	.
CCCCNC(=O)c1onc(CSc2ccc(C(C)C)cc2)c1C(=O)O	0.03	i	.	.
Cc1nccn1CCOc1ccccc1Cl	.	i	.	.
CC(C)(C)c1ccc(CNC(=O)C2CCCN2C(=O)Nc2ccccc2)cc1 (stereo not given)	0.24	i	.	.
O=C(N/C=C/c1ccco1)Nc1cccc(Cl)c1	13.5*	i	i	i	CHO-K1 ctr=-11.4;KCNQ1 sel pot=-30.9;KCNQ2 pot confirm=61.1*;Kir21 spec=-19.8;KCNQ2 W236L MoA=i
O=C(/C=C/c1ccc([N+](=O)[O-])cc1)NCCSc1ccccc1	1.26	i	.	.
CC(NC(=O)CCN1C(=O)c2ccccc2C1=O)c1ccccc1 (stereo not given)	.	i	.	.
C/C(=N\NC(=O)c1cc2ccccc2cc1O)c1cc2ccccc2o1	20.7*	i	i	451.5%*	CHO-K1 ctr=93.3*;KCNQ1 sel pot=-9.2;KCNQ2 pot confirm=69.2*;Kir21 spec=-17.9;KCNQ2 W236L MoA=i
O=C(CSc1nnnn1-c1cccc2c1CCCC2)N1CCCCC1	6.15*	i	70.5%*	i	CHO-K1 ctr=69.0*;KCNQ1 sel pot=-20.0;KCNQ2 pot confirm=-7.2;Kir21 spec=-66.0
CCOC(=O)/C=C1/N(C)c2ccccc2C1(C)C	1.94	i	.	.
CCN(CC)c1ccc(NC(=O)c2ccc(=O)[nH]c2)cc1S(=O)(=O)Nc1ccccc1OC	0.97	i	.	.
O=C(CC1(c2ccc(Cl)cc2)C2CC3CC(C2)CC1C3)NCCO (stereo not given)	5.37*	i	i	i	CHO-K1 ctr=48.4*;KCNQ1 sel pot=72.5*;KCNQ2 pot confirm=13.6*;Kir21 spec=-46.2;KCNQ2 W236L MoA=i
